# Screening data: PubChem, National Center for Advancing Translational Sciences (NCATS)
# Rows were chosen to be rich in hits. Some 3.6% of all compounds tested hit in one or more screens of this group.
# TDP43 rescue – TDP-43 toxicity inhibition in yeast; TDP-43 expressing yeast growth rescue, BacTiter-Glo, 24 h; Potency, µM (top dose mostly 46.1 µM), without a hit: top-dose growth rescue (activation), actives largely listed as activators; 1.8% of 410,000 active; further: % of control where 0% means no effect; nearly all actives have a fitted effect of over 50% in size
#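 In this qHTS, compounds that restore growth of yeast expressing TDP-43 appear as activators. Cells (OD600=0.02, galactose medium, raffinose-pregrown) are incubated with compound 24 hr at 30 deg C and growth is quantified by BacTiter-Glo.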
# aSyn rescue – inhibitors of alpha-synuclein toxicity in yeast | Yeast expressing alpha-synuclein, growth rescue, BacTiter-Glo, 24 h | Potency, µM (doses to about 46.1 µM), without a hit: at the highest dose growth rescue (activation), most hits filed as activators | 0.14% of 370,000 active | AID 652106; further: % of control where 0% means no effect; nearly all actives have a fitted effect of over 65% in size
#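 Screening used galactose-induced yeast with toxic alpha-synuclein levels, exposed to compound for 24 hr at 30 deg C. Cell growth, read with BacTiter-Glo luminescence, gave the measured signal.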
# ClpP mod – qHTS Assay for Activators of ClpP; purified B. subtilis ClpP, FRET peptide cleavage, 20 min; 1.9% of 340,000 active; ATP-dependent Clp protease proteolytic subunit (Bacillus subtilis (strain 168)), P80244; Potency, µM (highest dose often 57.5 µM), for the others: at the highest dose activity change, negative = active; active means well fitted falling curve with a large enough effect; inconclusive means small, poorly fitted or top-dose-only effect; inactive means no such curve, though single readings can be large or run the other way; further: the source files actives as falling curves though it sought activators and does not explain the sign; nearly all actives have a fitted effect of over 65% in size
# Target sequence (P80244 whole entry, looked up): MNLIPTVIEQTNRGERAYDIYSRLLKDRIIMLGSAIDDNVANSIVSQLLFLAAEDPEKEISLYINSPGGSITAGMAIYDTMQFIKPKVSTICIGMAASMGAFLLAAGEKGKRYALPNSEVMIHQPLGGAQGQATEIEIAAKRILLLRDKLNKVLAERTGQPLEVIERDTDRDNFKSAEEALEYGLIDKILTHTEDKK
#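 FRET quenching reversal measured ClpP activation: 10 microg/mL B. subtilis ClpP at pH 8 with the FRET-FV decapeptide, read at 430 nm after 320 nm excitation. The 20-min minus 0-min signal was scaled between DMSO/no-enzyme wells and ADEP (5.8 microM final).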
# FUS suppressor – rescues growth of FUS-expressing yeast | S. cerevisiae FUS-expressing, growth rescue, OD600, 24 h | Potency, µM (top dose mostly 76.6 µM), actives largely listed as activators | 0.24% of 390,000 active | AID 1347120;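 further: plate controls were DMSO vehicle for no effect and reference control for full effect; nearly all actives have a fitted effect of over 55% in size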
#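 Toxicity suppression screen in FUS-yeast. Cells induced with 2% galactose, starting OD 0.005, treated 24hr at 30C with compounds at multiple final concentrations; growth by OD600.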
# Abeta rescue – A-beta toxicity reversal in yeast; yeast expressing A-beta42, growth rescue, OD600, 48 h; response scale: 0% DMSO, 100% iron-clioquinol control; Potency, µM (doses to about 46.1 µM), hits mostly activators; 0.063% of 410,000 active; AID 1347071; further: nearly all actives have a fitted effect of over 55% in size
#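 Yeast growth medium received pinned compounds, then yeast cells expressing toxic A-beta were added; plates incubated at 30 C for 48 hr. Growth read as absorbance at 600 nm, normalized to DMSO and equimolar FeCl3 plus clioquinol controls.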
# Mm-Cpn inhibitor – blocks the Methanococcus maripaludis chaperonin Mm-Cpn; purified Mm-Cpn ATPase, ADP Transcreener TR-FRET; Potency, µM (highest dose often 76.9 µM), for inactives: at the top dose activity, negative = inhibition, usual class: inhibitors; 0.031% of 330,000 active; AID 504842; further: on the % scale 0 is the no-effect control and ±100 the full control effect; nearly all actives have a fitted effect of over 80% in size
#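 ATPase read-out: TR-FRET ADP immunoassay (anti-ADP Eu cryptate vs ADP-d2), ex 320 nm, em 590/665 nm; signal drops as ADP forms. Enzyme 25 nM, ATP 10 uM, 30 min at 37°C after 10 min compound preincubation.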
# * hit, by the source's call; i = inactive; ? = inconclusive; . = no result shown; [ ] = another dose, or the depositor's remark. Unless noted, the call rests on the fitted dose curve; in most records, active means well fitted curve in the direction sought with a large enough effect; inconclusive means small, poorly fitted or top-dose-only effect, or another doubt; inactive means no such curve, though single readings can be large; an effect the other way counts as inactive or inconclusive. Potency means the concentration at half of the fitted maximal effect.
SMILES,TDP43 rescue,aSyn rescue,ClpP mod,FUS suppressor,Abeta rescue,Mm-Cpn inhibitor
O=C(Nc1ccccc1Sc1ccccc1)c1ccccc1,11µM*,-1%,-2%,i,?,-1%
CCCCN(CCCC)c1ccc(C=Nc2ccc(/C=C/c3ccnc4ccccc34)cc2)cc1C,.,-10%,-2%,.,.,.
Cc1nonc1OC(C)CNc1ccc([N+](=O)[O-])cc1 (centres undefined),20µM*,-5%,2%,i,i,0%
O=C(/C=C/c1cn(-c2ccccc2)nc1-c1cccnc1)N1CCCC1,20%,7%,-3%,i,i,-1%
CC(=O)CC[C@H]1CC[C@]2(CCCN(C(=O)c3ccc4ccccc4n3)C2)O1,.,.,.,i,.,.
O=C(NCc1ccccc1Cl)c1ccc(NC(=O)N2CCSc3ncccc32)cc1,4%,.,28µM*,i,i,.
Cc1nc2c(C(=O)NCCc3ccc(Cl)cc3)cnn2c(C)c1Cc1ccc(F)cc1,20µM*,.,25µM*,32µM*,i,.
CCOc1ccccc1CNC(=O)c1ccc(NC(=O)N2CC(C)Sc3ccccc32)cc1 (centres undefined),23%,.,-1%,i,i,.
CC1CC(C)CN(C(=S)Nc2ccc(SC(F)F)cc2)C1 (centres undefined),19%,-3%,28µM*,i,?,1%
Cc1ccc(C23CC4CC(CC(CC(=O)NC(C)(C)CO)(C4)C2)C3)cc1,35µM*,2%,1%,i,i,3%
CC(C)(C)C(=O)C(Cc1ccccc1)n1cncn1 (centres undefined),?,?,2%,i,i,0%
CCOc1cc(S(=O)(=O)N2CCN(S(=O)(=O)CC)CC2)c(OCC)cc1-n1cnnn1,-18%,-1%,4%,i,i,1%
COC(=O)/C=C1\OC(C2CC2)c2ccccc21 (centres undefined),28µM*,-9%,-2%,i,i,.
N#CC1=C(N)Oc2c(ccc3cccnc23)C1c1cccnc1 (centres undefined),5%,-6%,25µM*,i,i,-2%
O=C(c1ccc(-c2ccccc2Cl)o1)N1CCN(c2ccccc2O)CC1,22µM*,?,.,i,i,-3%
COc1ccc(-c2nn3c(=O)cc(CN4CCN(C(=O)Nc5ccc(C)c(Cl)c5)CC4)nc3s2)cc1,8%,.,-7%,i,i,.
COc1cc2cc(CNc3ccccc3)c(=O)n(CC(=O)Nc3cccc(Cl)c3C)c2cc1OC,-13%,-3%,4%,?,i,.
CCOC(=O)c1cc(C(=O)NN)c(C)nc1C,21%,0%,-4%,.,i,1%
COC(=O)[C@]12C[C@H](CC(=O)N3CCSCC3)C(=O)N(Cc3ccco3)C1=C[C@H](C(C)(C)C)O[C@@H]2C,.,.,.,i,.,.
COc1cccc2cc(/C(=N/O)c3ccccc3)oc12,11µM*,16%,-15%,i,i,1%
COc1ccc(NC(=O)N2c3ccc(OC)cc3C(C)=CC2(C)C)cc1,-4%,0%,4%,i,i,-4%
CC1(C)Cc2c(cnn2-c2ccc(F)cc2)C(NC(=O)CCN2CCCCO2)C1 (centres undefined),5%,6%,25µM*,.,i,2%
COc1ccc2ccccc2c1C(=O)/C=C\c1ccoc1,11µM*,?,1%,i,i,1%
COc1cc(-c2cc(OC)c3c(C)oc(C)c3c(=O)c2)ccc1OC(=O)c1cccc(C)c1,?,.,1%,i,i,.
C=CCN(CC=C)C(=S)NC(=O)c1ccc(C)c(Br)c1,?,14µM*,1%,.,i,-1%
SMILES,TDP43 rescue,aSyn rescue,ClpP mod,FUS suppressor,Abeta rescue,Mm-Cpn inhibitor
O=S(=O)(c1cccc(-c2nnc(SCc3nc4ccccc4s3)o2)c1)N1CCOCC1,?,0%,28µM*,?,i,-24%
C=CCn1c(SCC(=O)Nc2cc3oc4ccccc4c3cc2OC)nnc1-c1cnccn1,17%,2%,-2%,i,i,1%
Cc1cc(=O)oc2cc(OCC3CC(c4ccc(N(C)C)cc4)=NO3)ccc12 (centres undefined),-11%,5%,?,i,i,-1%
CCOC(=O)C(=CNNc1ccccc1)C(=O)OCC,13µM*,?,-3%,i,i,-2%
COc1ccc(N=c2nc(-c3ccc(C)cc3)n(-c3ccccc3)s2)cc1,.,-22%,-1%,.,.,.
Cc1noc(/C=C/N(C)C)c1S(=O)(=O)N1CCCC(C(=O)Nc2ccc3c(c2)OCO3)C1 (centres undefined),2%,0%,2%,5.6µM*,i,-1%
Cc1ccccc1OCCCCn1c(C2CC(=O)N(c3ccccc3Cl)C2)nc2ccccc21 (centres undefined),11µM*,.,?,i,?,.
CC(=O)C(=Cc1cn(-c2ccccc2)nc1-c1ccccc1)C(C)=O,14µM*,4%,0%,i,i,1%
CCOC(=O)c1noc2ncn(CC(=O)Nc3ccc(C)c(F)c3)c(=O)c12,23%,1%,-2%,i,i,.
O=[N+]([O-])c1cccc(-c2nn(-c3ccccc3)cc2CO)c1,13µM*,5%,1%,i,i,-2%
O=C(CCS(=O)(=O)c1nc(-c2cccs2)cc(C(F)(F)F)n1)Nc1cc(Br)ccc1O,18µM*,?,4%,i,i,.
O=C1Nc2ccccc2C12Nc1ccccc1-c1nc3ccccc3n12 (centres undefined),-1%,-3%,-10%,i,i[9.22 µM],0%
Fc1ccccc1NC(=S)Nc1ccc(Br)cc1,13µM*,-41%,0%,i,i,0%
CCCCNC(=O)C1CCN(c2nc(C)cc(C)n2)CC1,-3%,-3%,4%,i,i,0%
CCOC(=O)c1sc2ncnc(NCc3ccco3)c2c1C,20µM*,3%,-29%,i,?,-12%
O=C(Nc1nnc(CCc2ccccc2)s1)C1CCN(C(=O)c2ccco2)CC1,.,-4%,1%,.,.,.
COC(=O)C1=CN(C2CC2)C=C(C(=O)OC)C1c1ccc(C(F)(F)F)cc1,-10%,-2%,.,i,i,-4%
